Assay outcomes as filed in PubChem BioAssay.
D1 antag = Antagonist of Human D 1 Dopamine Receptor: qHTS; activity change, negative = inhibition, % at 10 µM; HEK293 TREx D1 cells, calcium flux, dopamine EC80; stronger effect = lower value; hit rate 3.2% among 360,000; in the data active means activity change below about -30%; further: on the % scale 0 is the no-effect control and ±100 the full control effect
Target sequence (P21728 whole entry, looked up): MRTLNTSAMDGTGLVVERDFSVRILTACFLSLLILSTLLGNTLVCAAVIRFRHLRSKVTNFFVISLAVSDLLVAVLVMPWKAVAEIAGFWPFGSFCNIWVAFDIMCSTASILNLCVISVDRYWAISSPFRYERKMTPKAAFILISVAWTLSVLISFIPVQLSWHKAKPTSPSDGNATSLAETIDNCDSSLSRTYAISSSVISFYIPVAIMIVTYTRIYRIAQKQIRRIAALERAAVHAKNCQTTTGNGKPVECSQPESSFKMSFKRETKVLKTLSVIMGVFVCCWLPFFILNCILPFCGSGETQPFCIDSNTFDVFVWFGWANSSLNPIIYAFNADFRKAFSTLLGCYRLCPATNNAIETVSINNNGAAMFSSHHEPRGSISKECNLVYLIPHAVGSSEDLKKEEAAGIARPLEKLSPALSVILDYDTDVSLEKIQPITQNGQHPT
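Tetracycline-induced HEK293 Trex D1 cells, force-coupled to calcium, dye-loaded; compounds added and read 180 s, then EC80 dopamine added and calcium flux tracked kinetically another 180 s.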
D1 potentiator = Potentiators of Human D1 Dopamine Receptor: qHTS; hit rate 0.036% among 360,000; HEK293 TREx D1 cells, calcium flux, dopamine EC20 potentiation; D(1A) dopamine receptor (Homo sapiens), P21728; potentiation, % at 10 µM; in the data active means potentiation above about 30%; further: 0% is about no effect
D1 ag = Allosteric Agonists of the Human D1 Dopamine Receptor: qHTS; D(1A) dopamine receptor (Homo sapiens), P21728; HEK293 T-REx D1 cells, calcium flux, agonist mode; activation, % at 2 µM; hit rate 1% among 360,000; AID 504660, 2011; further: 0% is about no effect
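Agonism was scored from calcium flux recorded over 180 s (1 read/s) after pintool compound addition, following a 10-cycle baseline. Cells were inducible force-coupled HEK293 TREx D1, plated overnight at 30 C and loaded with no-wash calcium dye.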
TRHR PAM = qHTS for Small Molecule Agonists and Allosteric Enhancers of Human TRH Receptor: Primary Screen for Enhancers | Thyrotropin-releasing hormone receptor (Homo sapiens), P34981 | TRHR cells, fluo-8 calcium fluorescence, EC20 TRH enhancement | enhancement, % at 2 µM | hit rate 0.66% among 360,000 | AID 493056, 2011; in the data active means enhancement above about 30%; further: 0% is about no effect
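Enhancer read-out: after compound pinning and an initial kinetic agonist-mode read, an EC20 of TRH (10 nM final) was injected and fluo-8 calcium signal (Ex 480/Em 530) followed at 1 s/cycle for 100 cycles in TRHR-expressing cells.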
Epigenetic reg = Quantitative High-Throughput Screen for Regulators of Epigenetic Control. murine LDR cells, GFP reporter derepression, 30 h. Potency, µM (series often up to 53.9 µM), for inactives: at the top dose GFP activation, hits mostly activators. hit rate 0.2% among 280,000. AID 1865, 2009; active means well fitted activation curve with a large enough effect; inconclusive means small, poorly fitted or top-dose-only effect; further: potency means the concentration at half of the fitted maximal effect; % of control where 0% means no effect; nearly all actives have a fitted effect of over 60% in size
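In this reporter-derepression format, murine cells bearing a silenced integrated CMV-GFP locus incubate with test compound (30 h, 37 C), then are washed and imaged; fluorescent objects of 20–120 um count as induced cells.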
TRHR agonist = qHTS for Small Molecule Agonists and Allosteric Enhancers of Human TRH Receptor: Primary Screen for Agonists; hit rate 0.18% among 360,000; TRHR cells, calcium flux fluo-8, FDSS agonist mode; AID 493084, 2011; Thyrotropin-releasing hormone receptor (Homo sapiens), P34981; activation, % at 2 µM; further: 0% is about no effect
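TRHR-expressing cells, plated overnight in medium with 10% serum, were loaded with fluo-8 calcium dye at room temperature. After a 10 s baseline, library compound was pin-added and calcium release was recorded kinetically (ex 480/em 530) as agonist response.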
* = called active by the depositor; ? = inconclusive; nt = no result shown. Only some compounds are listed: those with a hit (about 4.6% of all), similar ones and a draw of the others. Unless noted, no stated cut-off is given here; in the data, active means activation above about 30%; inactive means the rest.

SMILES	D1 antag	D1 potentiator	D1 ag	TRHR PAM	Epigenetic reg	TRHR agonist
Cc1ccc(-c2oc3ccccc3c(=O)c2O)cc1	-26.3	-5.2	30.2*	-10.7	1.3%	6.1
O=C(c1ccc(F)cc1)N1CCN(c2ccccn2)CC1	-10.2	-7.9	0.1	30.2*	nt	0.3
Cc1ccc(NC(=O)N2CCN(c3nnc(C)c4c(C)n(-c5ccccc5)nc34)CC2)c(Cl)c1	-7.0	-4.3	3.0	-3.2	0.0%	-0.3
CCN(CC(=O)Nc1c(F)cccc1F)C(=O)CNC(=O)c1ccc2c(c1)OCO2	-32.5*	-4.0	4.3	8.1	nt	0.4
CCOC(=O)N1CCN(C(=O)CSCc2nc(-c3ccccc3F)oc2C)CC1	-43.7*	5.0	7.5	3.1	0.2%	-0.3
Nc1nc(SCc2ccc(Cl)cc2Cl)nc2nc3c(cc12)CCCC3	-7.9	8.0	5.4	-9.9	17.8µM*	0.1
C=CCOC(=O)C(=O)/C=C/c1c(C)n(C)n(-c2ccccc2)c1=O	-40.3*	1.4	-4.3	-2.7	-1.7%	0.4
COc1ccc([C@H](NC(=O)OC(C)(C)C)C(=O)OC(C)(C)C)cc1	-47.0*	-8.0	-0.1	-5.0	nt	0.3
CCc1ccc(NCc2cccn2-c2nnc(N3CCCCCC3)s2)cc1	-31.0*	1.8	0.2	8.4	0.0%	-0.1
O=C(Nc1ccccc1N1CCOCC1)c1cc(Br)c(Br)s1	-30.9*	3.4	3.4	-0.6	-0.4%	0.3
O=C(Nc1cccc(Cl)c1)c1cc(N=Nc2ccc([N+](=O)[O-])cc2Cl)ccc1O	-53.7*	-9.1	20.8	-3.0	2.1%	1.2
CC(=O)Nc1ccc(NC(=O)c2ccc(COc3ccccc3)cc2)cc1	20.6	0.6	-2.2	-0.2	nt	0.6
N#CNC(=Nc1cccc(F)c1)SCc1cccc(F)c1	-31.6*	-5.8	23.1	-4.1	1.0%	2.4
CCNC(=O)/C(=C\c1ccc2c(c1)OCO2)NC(=O)c1ccc(Br)cc1	10.7	-4.3	1.0	0.6	0.0%	0.0
C#CCOCCOCCOCCNc1nc(N2CCN(C(=O)CCCCCCCCCCNC(=O)Cn3cc(CCCCCN)nn3)CC2)nc(N2CCN(C(=O)CCCCCCCCCCNC(=O)[C@H](CO)n3cc(CCCCCN)nn3)CC2)n1	66.0	13.9	84.8*	-2.0	nt	13.4
CCOc1ccc2c(c1)ncn2Cc1ccccc1	-11.6	-2.8	2.8	-13.0	-7.8%	-0.5
O=C(CSc1cn(CCNC(=O)c2ccccc2F)c2ccccc12)Nc1ccc2c(c1)OCCO2	2.5	-4.2	1.1	-8.6	-1.1%	-0.6
Cc1ccc(OCC(=O)Nc2ccc([N+](=O)[O-])cc2)cc1	-38.5*	-3.8	6.8	-3.2	-1.6%	-0.9
C[n+]1ccc(/C=C/c2c[nH]c3ccc(F)cc23)cc1	-4.4	-6.0	56.1*	9.4	nt	-0.5
COCCCNC(=O)c1ccc(Cn2c(=O)c3cccn3c3cccnc32)cc1	-8.0	-4.5	0.9	-1.6	0.2%	0.2
CCOc1ccc(C(=O)Nc2onc3c2CCCC3)cc1	-13.4	-1.4	-2.5	2.0	0.0%	-0.1
CC1CN(c2ccc([N+](=O)[O-])c(NCCOc3ccc(Cl)cc3)c2)CC(C)N1 (centres undefined)	-9.4	-5.3	39.5*	3.4	nt	1.5
CC1CN(C(=O)CSc2nnc(-c3cccs3)n2N)CC(C)O1 (centres undefined)	-34.3*	8.1	2.4	-6.7	nt	0.2
N/C(Cc1nc2ccccc2s1)=N\O	10.3	-3.0	4.2	-0.6	2.0%	1.6
COc1ccccc1N1CCN(/N=C\c2ccccc2)CC1	4.9	-5.5	5.7	2.5	nt	-0.4
SMILES	D1 antag	D1 potentiator	D1 ag	TRHR PAM	Epigenetic reg	TRHR agonist
Cc1cc(C)nc(SCC(=O)c2ccc(O)cc2O)n1	-42.7*	1.8	3.9	6.7	-0.2%	-0.6
CCOCc1cc(CN2CCN(c3ccccc3OC)CC2)c(O)c2ncccc12	2.9	1.1	4.2	5.3	?	-2.0
COc1ccc(/C=C2/SC(=S)N(NS(=O)(=O)c3ccccc3)C2=O)cc1	3.5	4.5	-3.7	17.2	nt	-0.2
C=CCn1c(SCc2cc(=O)n3cc(C)ccc3n2)nnc1-c1cccc(C)c1	-9.8	6.6	2.8	-11.9	-1.1%	-0.1
C/C(=N/NC(=O)Cc1cccn1C)c1ccccc1	-4.6	-8.4	2.0	2.8	2.8%	0.6
COc1ccc2c(c1)c1c(c(=O)n(Cc3ccccc3)c(=O)n1Cc1ccccc1Cl)n2C	15.9	-1.4	1.5	1.0	1.1%	-0.4
CCc1ccc(-c2[nH]nc3nc(-c4cc(OC)ccc4OC)cc(C(=O)O)c23)cc1	-1.2	-1.2	7.2	1.6	0.0%	-0.2
CCCN(CCC)S(=O)(=O)c1ccc(C(=O)N2CCn3c4c(c5cc(C)ccc53)CCCC42)cc1 (centres undefined)	2.3	-3.0	-0.4	1.3	0.8%	1.0
O=c1[nH]c(CN2CCN(c3ccccc3)CC2)nc2ccccc12	5.8	-7.0	2.6	0.9	1.0%	0.5
CC(=O)c1ccc(N2CCN(S(=O)(=O)c3ccc4c(c3)C(C)(C)C(=O)N4)CC2)cc1	-7.6	-1.1	4.0	18.1	-0.4%	0.5
COc1ccc(-c2oc3cc(OC)ccc3c(=O)c2O)cc1	nt	nt	nt	nt	-1.5%	nt
CCN(CC)S(=O)(=O)c1cccc(NC(=O)c2ccc(SC)cc2OC)c1	-0.3	-8.7	29.2	-3.2	-3.4%	0.8
O=C(NCc1ccncc1)c1cc(F)c(F)cc1Cl	-39.7*	-3.9	0.4	-2.0	2.8%	-0.4
Nc1c(C(=O)Nc2ccc(F)cc2)sc2nc(-c3cccs3)cc(C(F)(F)F)c12	-44.1*	-1.5	265.5*	20.1	?	100.2*
CCOC(=O)c1sc2ccccc2c1S(=O)(=O)Nc1ccc(CC)cc1	19.5	-4.4	5.1	18.6	0.0%	0.6
COc1ccc(Nc2nc(C#N)nc(NC3CCCC3)n2)cc1	-36.4*	-1.4	-0.2	-1.5	nt	-2.7
COc1ccc(OC)c(NC(=O)CSc2cn(CC(=O)N3CCOCC3)c3ccccc23)c1	-2.3	-1.6	0.7	-4.8	9.1%	-0.2
Cc1nn(C)c(C(=O)NCc2ccc(Cl)cc2)c1Cl	-62.5*	-10.2	11.9	-25.1	-3.0%	0.1
Cc1nn(C)c(NC(=O)c2ccc([N+](=O)[O-])cc2)c1Cl	-24.2	1.1	1.7	19.2	1.4%	0.2
